# Measured values published in PubChem BioAssay AID371 (SRMLSC, 2006).
# Screen size: about 3,300 compounds; about 280 (8.5%) were called active.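 How the source made its calls: active means mean growth inhibition over the two runs of 50% or more; inactive means mean growth inhibition under 50%.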 Only a selection was taken, and actives are over-represented in it overall.
# Assay: A549 NSCLC cell proliferation inhibitors – ATP luminescence, human non-small cell lung line, primary screen (AID 371);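 further: compound exposure lasted 72 h before the ATP read; 0% = untreated cell signal and 100% = no luminescence left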
# Settings: at 10 µM, hits give high values
row,Compound,growth inhibition
1,COCc1[nH]nc2c1C(c1cccc(OC)c1)C(C#N)=C(N)O2 (centres undefined),8.14% (inactive)
2,C=CCn1c(=N)c(C(=O)OCC)cc2c(=O)n3cccc(C)c3nc21,16.9% (inactive)
3,CCNc1nc(NC(C)C)nc(N(C#N)C(C)C(=O)N(C)C)n1 (centres undefined),2.18% (inactive)
4,CCCCNC(=O)C(C#N)c1nc2ccccc2nc1N1CCN(Cc2ccc3c(c2)OCO3)CC1 (centres undefined),11.1% (inactive)
5,Cc1cc(O)c(C(C)C)cc1N=C1CSC(=O)N1,7.06% (inactive)
6,COc1ccc(C2=Nn3c(nnc3-c3ccccc3)SC2)cc1OC,8.86% (inactive)
7,CCN(CC)CCCN1C(=O)C(=O)/C(=C(/O)c2ccc(Cl)cc2)C1c1ccccn1 (centres undefined),-16.8% (inactive)
8,COc1ccc(CNc2oc(COc3ccc(Cl)cc3)nc2C#N)cc1,74.1% (active)
9,COc1ccc(-c2coc3cc(O)cc(O)c3c2=O)cc1,21.9% (inactive)
10,Cc1ccccc1NC(=O)NCCc1nc2ccccc2[nH]1,-5.83% (inactive)
11,COc1ccc2c(c1)nc(N)n2Cc1ccccc1,21.8% (inactive)
12,OC1(c2cccc(C(F)(F)F)c2)CCN(c2ncnc3c2[nH]c2ccccc23)CC1,92.4% (active)
13,COc1cc([C@@H]2c3cc4c(cc3[C@H](O)[C@H]3COC(=O)[C@H]23)OCO4)cc(OC)c1OC,66.9% (active)
14,CC1(C)C2CCC1(C)C(NC(=O)CCN1CCCCC1)C2 (centres undefined),7.81% (inactive)
15,CC(C)Cc1nc(N2CCN(C(=O)c3ccco3)CC2)c(C#N)c2c1CCC2,57.2% (active)
16,COc1ccc2nc(SCC(=O)O)nc(C)c2c1,-2.56% (inactive)
17,CCOc1ccc2nc(SCC(=O)Nc3ncccn3)[nH]c2c1,-4.07% (inactive)
18,COc1cc(C)nc(Oc2ccc(OCCOc3ccc(C)cc3)nn2)n1,6.13% (inactive)
19,Cc1cc2c(C)nc(Cc3ccccc3)nc2o1,1.92% (inactive)
20,O=c1[nH]c2ccccc2n1CCCN1CCN(C(c2ccccc2)c2ccccc2)CC1,90.4% (active)
21,COC(=O)c1[nH]c2cc(OC)ccc2c1NC(=O)CN1CCN(c2cccc(C)c2)C(C)C1 (centres undefined),68% (active)
22,Cc1nc(N2CCN(Cc3ccccc3)CC2)c(C#N)c2c1COC(C)(C)C2,17.5% (inactive)
23,COc1cc2c(cc1OC)C1(CCCC1)C(N)=C2C#N,54.9% (active)
24,CCOC(=O)c1c(C)[nH]sc1=S,3.75% (inactive)
25,CCOc1ccc(/C(O)=C2/C(=O)C(=O)N(CCN(C)C)C2c2ccccc2)cc1Cl (centres undefined),-0.75% (inactive)

row,Compound,growth inhibition
1,Cc1nn(CC(=O)NCCN2CCOCC2)c(=O)c2ccccc12,1.62% (inactive)
2,CCOC(=O)CSC1=C(C#N)C(=O)NC2(CCCCC2)S1,-4.21% (inactive)
3,CN(C)CCC=C1c2ccccc2CCc2ccccc21,26.6% (inactive)
4,CN=C(c1ccco1)n1c(=S)nc(-c2ccco2)n(C)c1=S,5.55% (inactive)
5,CC(=O)NCC(=O)OCN1C(=O)c2ccccc2C1=O,-2.75% (inactive)
6,COc1cccc(OC)c1C(=O)Nc1nc2ccc(S(C)(=O)=O)cc2s1,11.2% (inactive)
7,O=C1CC(NCc2ccncc2)C(=O)N1c1ccc(Cl)cc1 (centres undefined),-4.36% (inactive)
8,Cc1cc(C)n(C(=O)CNC(=O)CCc2ccccc2)n1,-2.74% (inactive)
9,Cc1cc(=O)n2[nH]c(N3C(=O)CCC3=O)nc2n1,1.01% (inactive)
10,N#CC1=C(SCC(=O)c2ccc(Br)cc2)NC2=C(C(=O)CCC2)C1c1ccco1 (centres undefined),77.8% (active)
11,CSc1nc(N)nc(SCC(=O)OC(C)C)c1C#N,17% (inactive)
12,COC(=O)c1ccc(Cn2c(O)c(N=O)c3ccccc32)o1,8.55% (inactive)
13,Cc1nc(N2CCOCC2)c(C#N)c2c1COC(C)(C)C2,12.7% (inactive)
14,O=C(Nc1cccnc1)c1cccnc1,-4.29% (inactive)
15,COc1ccc(-n2c(SCC(N)=O)nc3sc4c(c3c2=O)CCN(C)C4)cc1,8.23% (inactive)
16,CC(C)NCC(O)COc1ccc(CC(N)=O)cc1 (centres undefined),-2.65% (inactive)
17,CC1(C)Cc2ccccc2-c2c1c(=O)n(-c1ccccc1)c1nnnn21,3.31% (inactive)
18,C=CCOC(=O)C1=C(C)NC(SCC(=O)N(CC)CC)=C(C#N)C1c1ccccc1 (centres undefined),51.2% (active)
19,O=C(NC1CCCCC1)Nn1c(-c2ccccc2)nc2ccccc2c1=O,5.81% (inactive)
20,Cc1nnc2n(-c3ccccc3)c(=O)c3c4c(sc3n12)COC(C(C)C)C4 (centres undefined),13.4% (inactive)
21,COc1cc(S(=O)(=O)N2CCN(C)CC2)c(OC)cc1Br,6.26% (inactive)
22,CN=c1sc2ccccc2n1CC(O)COc1ccccc1 (centres undefined),25.3% (inactive)
23,COc1ccc(N2C(=O)CC(N(Cc3ccc(S(N)(=O)=O)cc3)C(C)=O)C2=O)cc1 (centres undefined),0.97% (inactive)
24,CCOP(=O)(c1ccccc1)c1nc(-c2ccc(F)cc2)oc1N1CCCCC1 (centres undefined),35.1% (inactive)
25,COc1ccccc1NC(=O)C1=C(C)NC(SCC(=O)c2ccc(C)cc2)=C(C#N)C1c1ccco1 (centres undefined),18.3% (inactive)

row,Compound,growth inhibition
1,CCOC(=O)CNC(=O)CCCCCC(=O)NCC(=O)OCC,-12.7% (inactive)
2,Cc1cccc(N2CN=c3s/c(=C\c4ccncc4)c(=O)n3C2)c1,5.71% (inactive)
3,CC1(C)Cc2nc(NCCCO)c(C#N)cc2CO1,-0.91% (inactive)
4,COc1ccccc1-c1nn2c(-c3ccc(C(C)(C)C)cc3)nnc2s1,83.3% (active)
5,COc1cc2nc(N3CCN(C(=O)C4COc5ccccc5O4)CC3)nc(N)c2cc1OC (centres undefined),91% (active)
6,CCOc1ccc2nc(NC(NC(=O)CC)(C(=O)OC)C(F)(F)F)sc2c1 (centres undefined),20.7% (inactive)
7,CC(=O)Oc1ccccc1C1OC(=O)c2ccccc2N1C(C)=O (centres undefined),4.51% (inactive)
8,O=c1cc(N2CCCCC2)nc2n1CCCS2,8.96% (inactive)
9,Cn1c(=O)c2c(nc(NCCCO)n2Cc2cccc(C(F)(F)F)c2)n(C)c1=O,29.2% (inactive)
10,CC1(C)Cc2c(C#N)c(N3CCOCC3)nc(Cc3ccccc3)c2CO1,16.7% (inactive)
11,COCCOCCOCCC(=O)NC1CC2CCC1(C)C2(C)C (centres undefined),0.85% (inactive)
12,COC(=O)c1[nH]c2cc(OC)ccc2c1NC(=O)CCN1CCCC(C)(C)C1,-5.32% (inactive)
13,CCc1ccc(NC(=O)CSC2=C(C#N)C(c3ccco3)C3=C(CCCC3=O)N2)cc1 (centres undefined),44.8% (inactive)
14,O=C(c1ccccc1F)N1CCC(N2CCCCCC2)CC1,2.62% (inactive)
15,COc1ccc(-c2nnc3sc(-c4c(OC)cccc4OC)nn23)cc1,16.6% (inactive)
16,COc1ccc(OC)c(NS(=O)(=O)c2ccc(N3CCCC3=O)cc2)c1,62.5% (active)
17,Fc1cnc(N2CCOCC2)nc1NCc1ccccc1,-1.26% (inactive)
18,COc1ccc2c(c1OC)C(=O)OC2C1c2c(cc3c(c2OC)OCO3)CCN1C (centres undefined),23.2% (inactive)
19,COc1ccccc1-n1c(N)c(C(=O)NCC2CCCO2)c2nc3ccccc3nc21 (centres undefined),52.9% (active)
20,Cc1ccc(S(=O)(=O)c2cc3c(=O)n4cccc(C)c4nc3n(CC3CCCO3)c2=N)cc1 (centres undefined),7.96% (inactive)
21,Fc1ccc2[nH]c3c(N4CCN(Cc5ccc6c(c5)OCO6)CC4)ncnc3c2c1,83.3% (active)
22,N#CC(C(=O)Nc1ccc(Cl)c(Cl)c1)=C1Nc2ccccc2N1,38.8% (inactive)
23,Cn1c(CSc2ncn[nH]2)nc2ccccc21,-2.84% (inactive)
24,O=S(=O)(c1ccccc1)N1CCC(N2CCN(c3ccccc3)CC2)CC1,4.82% (inactive)
25,CC(=O)N=C(N)Sc1nc2ccccc2[nH]1,6.73% (inactive)

row,Compound,growth inhibition
1,Cc1cc(C)n(CC2CC(=O)N(c3ccc(F)c(Cl)c3)C2=O)n1 (centres undefined),1.52% (inactive)
2,N#Cc1c(NCCCO)nc(-c2ccccc2)c2c1CCCC2,32.5% (inactive)
3,COc1cccc(-c2nc(N3CCN(Cc4ccccc4)CC3)c3ccccc3n2)c1O,6.86% (inactive)
4,N=c1ncn(CC(O)CN2CCOCC2)c2nc(N3CCOCC3)[nH]c12 (centres undefined),-5.31% (inactive)
5,COCCNc1ncnc2c1cnn2-c1ccc(Cl)cc1,26.1% (inactive)
6,CCCC(CCC(=O)Nc1ccc(C(=O)OC)cc1)C(=O)O (centres undefined),5.31% (inactive)
7,CN(C)CCCOC(=O)c1ccc(Cl)cc1Cl,5.84% (inactive)
8,COc1cc(-c2nn3c(-c4cccnc4)nnc3s2)cc(OC)c1OC,14% (inactive)
9,COc1ccc(OC)c(NC(=O)CSC2=C(C#N)C(c3ccco3)C3=C(CCCC3=O)N2)c1 (centres undefined),16.1% (inactive)
10,Cc1ccc(Cn2ncc3c(N4CCN(c5ccc(C)cc5)CC4)ncnc32)cc1,30.8% (inactive)
11,C=CCn1c(SCC(=O)OC)nc2sc3c(c2c1=O)CCN(C)C3,0.89% (inactive)
12,CC(C)Cn1cnc2c(c1=O)c1nc3ccccc3nc1n2Cc1ccc2c(c1)OCO2,12.6% (inactive)
13,COCCNc1nc2c(c(=O)n(C)c(=O)n2C)n1Cc1cccc(C(F)(F)F)c1,36.4% (inactive)
14,COc1cccc(C2=CC(c3ccc(N(C)C)cc3)n3nnnc3N2)c1 (centres undefined),58.6% (active)
15,CCCCNC(=O)N1CCOCCOCCN(C(=O)NCCCC)CCOCC1,2.17% (inactive)
16,CCOC(=O)COn1c(=O)c(-c2ccc(OC)c(OC)c2)[n+]([O-])c2ccccc21,4.28% (inactive)
17,Cc1ccc(CNC(=O)c2cc3c(=O)n4ccccc4nc3n(CC3CCCO3)c2=N)cc1 (centres undefined),44.3% (inactive)
18,COc1cccc(C2=CC(c3ccccc3)n3nnnc3N2)c1 (centres undefined),72.7% (active)
19,Cc1sc(-n2c(C)ccc2C)c(C#N)c1C,-0.27% (inactive)
20,Cn1c(=O)c2c(nc(NCc3ccco3)n2Cc2ccccc2Cl)n(C)c1=O,2.6% (inactive)
21,O=C(NCc1cccnc1)c1ccc(=O)oc1,-2.22% (inactive)
22,CCOC(=O)CCCCC(=O)NC(CO)C(=O)NC (centres undefined),-2.55% (inactive)
23,NC(=O)C(c1ccccc1)C1CCCC1 (centres undefined),2% (inactive)
24,CCCN(CCC)c1nc2ccccc2nc1C(C#N)C(=O)OC(C)COC (centres undefined),52.1% (active)
